Laboratory results as given in PubChem BioAssay (Tox21).
Records with an inconclusive call do not appear. A number with no mark means an inactive call. The source made the active and inactive calls. Calls come from the whole dose curve.

Experiment: p53 small molecule agonists, cell-based qHTS assay with human liver microsomes: qHTS cell viability counter screen (AID 1963579); note: nearly all actives have a fitted effect of over 45% in size
Conditions: p53RE-bla HCT-116 viability, ATP luminescence, 16 h, HLM; series mostly up to 66 µM; activity change, negative = cytotoxicity: at the top concentration
Source text: National Center for Advancing Translational Sciences [NCATS]
Division of Preclinical Innovation [DPI]
U.S. Environmental Protection Agency [EPA]
National Institutes of Environmental Health Sciences [NIEHS]
National Toxicology Program [NTP]
U.S. Food and Drug Administration [FDA]
p53, a tumor suppressor protein, is activated following cellular insult, including DNA damage and other cellular stresses. The activation of p53 regulates cell fate by inducing DNA repair, cell cycle arrest, apoptosis, or cellular senescence. The activation of p53, therefore, is a good indicator of DNA damage and other cellular stresses. […] The activation of the reporter gene under culture conditions can be detected by fluorescence intensity. This cell line was used to screen the Tox21 10K compound library in the condition of presence of human liver microsomes and to identify agonists that activate the p53 signaling pathway after in vitro metabolic activation (Ooka et al., Archive of Toxicology 96:1975-1987, 2022).
Tox21 Assay Protocol Summary:
The p53RE-bla cells were dispensed at 4,000cells/3ul/well in 1536-well black-clear bottom plates. After the assay plates were incubated at 37 C, 5% CO2 incubator for 5 hours, 23 nL of compounds dissolved in DMSO, positive controls or DMSO only was transferred to the assay plate. Following compound addition, 3 uL of human liver microsomes (XenoTech, Kansas City, KS) at final concentration of 0.5 mg/mL and 1uL of B-Nicotinamide adenine dinucleotide 2'-phosphate (NADPH) at final concentration of 0.5 mg/mL were transferred to the assay plate. The plates were incubated at 37 C for 16 hours. 1 uL of LiveBLAzer detection mixture was added to each well and the plates were incubated at room temperature in the dark for 2 h. Fluorescence intensity at 460 and 530 nm emission and 405 nm excitation were measured by an Envision plate reader. For cell viability readout that measures cytotoxicity, 4 ul/well of CellTiter-Glo reagent was added into the assay plates using a Flying Reagent Dispenser. After 30 min incubation at room temperature, the luminescence intensity in the plates was measured using a ViewLux plate reader.
% is set by controls: 0 for no effect and ±100 for the full control effect.

Compound | Potency | activity change, negative = cytotoxicity
Oc1ccc2cc(SSc3ccc4cc(O)ccc4c3)ccc2c1 | inactive | –
CC(=O)CC(C)=O | – | 9%
CSc1cnccn1 | – | -3.05%
O=CC1CC=CCC1 (stereo not given) | – | 0.523%
Nc1nc(N)nc(-c2ccccc2)n1 | inactive | –
CCn1cc(C(=O)O)c(=O)c2cnc(N3CCNCC3)nc21 | – | -5.86% [at 30.3 µM]
O=c1[nH]c2cc(C(F)(F)F)c(N3CCOCC3)cc2n(CP(=O)(O)O)c1=O | – | 1.72% [at 30.3 µM]
CCCC(C)CCC(C)=O (stereo not given) | – | 1.2%
COc1cc(C=O)ccc1OC(=O)C(C)C | – | -13.1%
O=[N+]([O-])c1ccc(Oc2ccc([N+](=O)[O-])cc2)cc1 | – | -0.0696%
NC(=O)c1ccc([N+](=O)[O-])cc1Cl | inactive | –
C=CC(=O)O[C@H]1C[C@@H]2CC[C@@]1(C)C2(C)C | – | -10.6%
O=Cc1ccc([N+](=O)[O-])cc1 | – | 6.01%
c1ccc(CCc2ccccc2)cc1 | – | -3.39%
COC(=O)c1ccccc1C(=O)c1ccc(OCCN2CCCCC2)cc1 | – | 1.7% [at 30.3 µM]
O=C(c1ccc(Cl)cc1)c1ccc(Cl)cc1 | – | 3.45%
CC(C)CC(O)Cc1ccccc1 (stereo not given) | – | 11.6%
C=CCCCCCCCCC(=O)OCCCC | – | -14.2%
COC(=O)c1sccc1S(N)(=O)=O | – | 0.993%
O=S(=O)(O)c1cccc(S(=O)(=O)O)c1 | – | -4.96%

Compound | Potency | activity change, negative = cytotoxicity
C=CCCCCCCCCCCC | – | 1.8% [at 5.99 µM]
CC1COc2ccccc2N1 (stereo not given) | – | 0.532%
C=C(C)C(=O)OC(C)C | – | -3.69%
c1ccc2c(c1)CCC2 | – | -1.16%
O=S(=O)(O)c1ccc2cc(O)c(S(=O)(=O)O)cc2c1 | – | -0.736%
COC(=O)CCCCC(=O)O | – | 5.76%
O=Cc1cc2ccccc2o1 | – | -6.56%
COC(c1ccccc1)(c1ccccc1)[C@H](Oc1nc(C)cc(C)n1)C(=O)O | – | 28.3% [at 30.3 µM]
Oc1cc(O)c2c(c1)O[C@H](c1ccc(O)c(O)c1)[C@H](O)C2 | – | 13.6% [at 30.3 µM]
OCCOc1ccc(OCCO)cc1 | – | 4.28%
O=C(CCNNC(=O)c1ccncc1)NCc1ccccc1 | – | 3.55% [at 30.3 µM]
O=C(Nc1ccc(Cl)cc1)Nc1ccc(Cl)c(Cl)c1 | inactive | –
Cc1cc(N)n(-c2ccccc2)n1 | – | 4.53%
CCCC(O)C(O)CO (stereo not given) | – | -3.1%
CC(O)C(CO)C(C)O (stereo not given) | – | 0.114%
COC(=O)Nc1ccc(Cl)c(Cl)c1 | – | -10.5%
COCCOCCOCCOCCOCCO | – | 0.422%
CC1(C)[C@@H]2CC[C@@]1(C)[C@H](O)C2 | – | 5.86%
O=C(O)c1cc(=O)c2ccccc2o1 | – | 25.9% [at 30.3 µM]
O=S1(=O)OC(c2ccc(O)cc2)(c2ccc(O)cc2)c2ccccc21 | inactive | –
